# Test results as given in PubChem BioAssay AID2546 (National Center for Advancing Translational Sciences (NCATS), 2010).
# Among all 310,000 compounds or so, about 11,000 (3.5%) were called active. Roughly 8% stayed inconclusive and do not appear here. Calls follow the shape of the dose curve; as a rule, active = well fitted inhibition curve with a large enough effect; inconclusive = small, poorly fitted or top-dose-only effect, or effect the other way; inactive = flat fitted curve, though single readings scatter. Shown is part of a subset that was picked to be rich in actives. A call without a number means that no potency is given here.
# Assay: VP16 counterscreen qHTS for inhibitors of ROR gamma transcriptional activity;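 also: Gal4-VP16 expression switched on by copper sulfate through the metallothionein promoter; nearly all actives have a fitted effect of over 50% in size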
# Settings: Drosophila S2 Gal4-VP16 UAS-luciferase, luminescence, 20 h; series mostly up to 53.6 µM
# Potency is read from the fitted curve at half-maximal effect.
row,SMILES,Potency
1,O=C(c1ccc(Oc2ccc(Cl)cc2)c([N+](=O)[O-])c1)N1CCCC1,inactive
2,N#C/C(=C(/O)COc1cccc2ccccc12)c1nc2ccccc2[nH]1,7.94 µM (active)
3,CCc1cc(=O)oc2c(C)c(OCC(=O)N3CC[C@@]4(O)CCCC[C@H]4C3)ccc12,inactive
4,CC1CCCCN1C(=O)CCS(=O)(=O)Cc1ccccc1 (stereo not drawn),inactive
5,CCC(=O)Nc1nc(C)c(C(=O)Nc2cccc(Cl)c2)s1,inactive
6,COc1ccc(Cc2nc(-c3ccccn3)no2)cc1OC,inactive
7,O=c1oc(-c2ccco2)nc2sc3c(c12)CCCCC3,inactive
8,COc1ccc(NC(=O)NNC(=O)COc2cc(C)c(Cl)c(C)c2)c(OC)c1,inactive
9,c1c2c(cc3sc(N4CCCCC4)nc13)OCCO2,1.26 µM (active)
10,O=S(=O)(NC1CCCCC1N1CCN(c2ccccc2F)CC1)c1ccccc1 (stereo not drawn),inactive
11,CC(C)C[C@H](NC(=O)C1CC(=O)N(c2ccc3c(c2)OCCO3)C1)C(=O)NC1CCCC1 (stereo partly drawn),inactive
12,O=C(NCc1ccncc1)NC12CC3CC(CC(C3)C1)C2,inactive
13,CCOC(=O)C1CN(S(=O)(=O)c2ccc(OC)cc2)c2cc(Cl)ccc2O1 (stereo not drawn),inactive
14,CC1CCN(S(=O)(=O)c2ccc3c(ccn3CC(=O)O)c2)CC1,inactive
15,COc1cccc(-c2noc(C3CCCN(C(=O)c4ccc(F)cc4)C3)n2)c1 (stereo not drawn),inactive
16,CC1=C(C(=O)NC2CC(C)(C)Cc3c2cnn3-c2ccc(C)cc2)OCCO1 (stereo not drawn),inactive
17,COCCn1c(SCC(=O)N2CCCCCC2)nc2c(c1=O)SCC2,inactive
18,O=C(Nc1ccc(S(=O)(=O)N2CCOCC2)cc1)c1ccc2ncsc2c1,inactive
19,CCCc1cc(=O)oc2c(C)c(OCC(=O)Nc3ccccn3)ccc12,inactive
20,c1csc(-c2nc(-c3ccncc3)no2)c1,inactive
21,C/C(=N/NC(=O)c1cc(Cl)ccc1O)C12CC3CC(CC(C3)C1)C2,inactive
22,Cc1nc2ccccc2c(=O)n1NC(=O)c1ccccc1,inactive
23,Cc1ccc(S(=O)Cc2ccc(C(=O)N3CCN(C4CCCCC4)CC3)o2)cc1 (stereo not drawn),inactive
24,COC(=O)c1cc(-c2cccs2)nc2ccccc12,inactive
25,CCCS(=O)(=O)N1CCN=C1SCc1cccc(F)c1,inactive
26,N#CC1(NC(=O)COC(=O)CCN=C2NS(=O)(=O)c3ccccc32)CCCCC1,inactive

row,SMILES,Potency
1,COc1ccc(C)cc1N(C(=O)Cn1nnc(-c2ccc(C)o2)n1)C(C(=O)NC1CCCC1)c1ccncc1 (stereo not drawn),inactive
2,COC(C(=O)Nc1ccc(C(C)=O)cc1)c1ccccc1 (stereo not drawn),inactive
3,CC(=O)NCC(=O)NC1CCCc2c1cnn2-c1ccccc1F (stereo not drawn),inactive
4,O=C(NC1CCN(Cc2ccccc2)CC1)c1c(F)cccc1F,inactive
5,COc1ccc(C(=O)NC(=S)NNC(=O)CCc2ccccc2)cc1,15.8 µM (active)
6,Cc1cccc(-c2nc(Nc3ccc(O)cc3)c3ccccc3n2)c1,inactive
7,S=C(NCCC1=CCCCC1)Nc1ccccc1,5.62 µM (active)
8,S=C(Nc1ccc(Br)cc1)NC1CCN(Cc2ccccc2)CC1,15.8 µM (active)
9,COc1ccccc1CN1CCN(C(c2ccccc2)c2ccccc2)CC1,inactive
10,CC(C)CC(=O)N1CCN(Cc2cccc(Cl)c2)CC1,inactive
11,Cc1ccc(-c2csc(-c3c[nH]c4ccccc34)n2)cc1,inactive
12,Cn1cnc2c1c(=O)n(Cc1ccccc1C#N)c(=O)n2C,inactive
13,CC(=O)c1nc2ccccc2n1Cc1ccccc1,inactive
14,Cc1c(Cl)c([N+](=O)[O-])nn1Cc1ccc(C(=O)N/N=C\c2cc(Cl)ccc2O)o1,11.2 µM (active)
15,O=C(NCC1COc2ccccc2O1)C1(c2ccccc2)CCCC1 (stereo not drawn),inactive
16,COc1cc(C(=O)NCc2ccncc2)cc(Br)c1OCc1ccccc1,inactive
17,Cc1cc(C)c(NC(=O)CSc2nc3ccncc3[nH]2)c(C)c1,inactive
18,Brc1cc(/C=N/n2cnnc2)oc1Br,inactive
19,Cc1ccc(/C=C2\SC(=S)N(CCC(=O)Nc3ccc(O)cc3)C2=O)cc1,inactive
20,COc1cccc(CNc2nc(C(F)(F)F)nc3ccccc23)c1,inactive
21,COc1ccc(OCc2cn3c(C)cc(C)nc3n2)cc1,inactive
22,O=[N+]([O-])c1ccccc1N/N=C1\CCc2ccccc21,inactive
23,COc1cccc(C(=O)CC(=O)C(=O)Nc2ccc([N+](=O)[O-])cc2C)c1,inactive
24,CCCCN1C(=O)/C(=C2/Sc3ccc(Cl)cc3N2CC)SC1=S,inactive
25,CCOc1ccc(N(CC(=O)NCCc2ccc(F)cc2)S(=O)(=O)c2ccccc2)cc1,inactive
26,CCOC(=O)c1c(-c2ccccc2)csc1NC(=S)NC(=O)c1ccccc1,6.31 µM (active)

row,SMILES,Potency
1,Cc1cccc(N=C2NN=C(c3c[nH]c4ccccc34)CS2)c1,7.94 µM (active)
2,Cc1ccc(/C=N/NC(=S)NC2CCCCC2)o1,2 µM (active)
3,CSc1ncc(C(=O)NCCCc2ccccc2)c(C)n1,inactive
4,O=[N+]([O-])c1cccc2ncccc12,inactive
5,O=C(COC(=O)CCCSc1nc2ccccc2[nH]1)Nc1ccc(Oc2ccccc2)cc1,inactive
6,COc1ccc(NC(=O)C2CCC(CNC(=O)[C@@H]3Cc4ccccc4CN3)CC2)cc1 (stereo partly drawn),inactive
7,COc1ccc(C(C(=O)NC2CCCCC2)N(C(=O)c2snc(C(N)=O)c2N)c2ccccc2OC)cc1 (stereo not drawn),inactive
8,Cc1ccccc1NCC(=O)N/N=C\c1ccc([N+](=O)[O-])s1,inactive
9,CS(=O)(=O)c1ccc2nc(NC(=O)c3ccc(N4CCCC4=O)cc3)sc2c1,inactive
10,C/C(=N\NC(=O)c1cccnc1)c1ccc(-c2ccccc2)cc1,inactive
11,CCCCNC(=O)C(=O)c1ccccc1NC(C)=O,inactive
12,COc1cccc(-c2coc3cc4oc(=O)c(CC(=O)O)c(C)c4cc23)c1,inactive
13,O=C(NC(=S)Nc1ccccc1N1CCCCC1)c1ccc(F)cc1,6.31 µM (active)
14,COc1ccccc1/C=N/N1CCN(Cc2ccccc2Cl)CC1,inactive
15,Cc1cccc(N2CCN(C(=O)CN(C)S(=O)(=O)c3ccc4c(c3)CCC(=O)N4)CC2)c1C,inactive
16,CC(=O)Nc1ccc(-c2nc3ccccc3o2)cc1,inactive
17,CCOC(=O)N1CCN(C(c2cccnc2)c2ccc3cccnc3c2O)CC1 (stereo not drawn),6.31 µM (active)
18,Cc1ccc(/C=N/NC(=O)C2=NNC(c3ccccc3)(c3ccccc3)C2)c(O)c1,1.26 µM (active)
19,C(=N\n1cnnc1)/c1cccnc1,inactive
20,COc1ccc(OC)c(CCNC(=O)CCn2ccc3cc(S(=O)(=O)N4CCCC4)ccc32)c1,inactive
21,COc1cc2c(cc1/C=C1/NC(=O)N(c3ccccc3)C1=O)OCO2,inactive
22,COc1ccccc1/C=C/C(=O)NC(=S)N1CCOCC1,8.91 µM (active)
23,COc1ccc(-c2nc(N)ncc2-c2ccc(Cl)cc2)c(O)c1,inactive
24,CC1(C(=O)NCCc2c[nH]c3ccccc23)C=CC2(CCCCC2)N1C(=O)c1ccccc1 (stereo not drawn),inactive
25,Cc1ccc(OC(=O)c2cc3ccccc3o2)cc1,inactive
26,C/C(=N\NC(=S)Nc1ccc(C)cc1)c1cc2ccccc2o1,0.794 µM (active)

row,SMILES,Potency
1,CN(C)c1ccc(-n2cccc2/C=C2/SC(=Nc3ccc(F)cc3)NC2=O)cc1,inactive
2,CC(=O)Nc1cccc(/C(C)=N/NC(=O)c2c(-c3ccccc3Cl)noc2C)c1,20 µM (active)
3,COC(=O)CSc1nccc(-c2cccs2)n1,inactive
4,O=C(Nc1ccccc1Cl)/C(Cl)=C(\Cl)S(=O)c1ccccc1 (stereo not drawn),0.794 µM (active)
5,O=C(Nc1cc2ccccc2oc1=O)C1CCCCC1,inactive
6,Cc1ccc(NS(=O)(=O)c2ccc3c(c2)oc(=O)n3C)c(C)c1,inactive
7,O=C(/C=C/c1cccc([N+](=O)[O-])c1)N1CCN(Cc2ccccc2)CC1,inactive
8,COc1ccc(S(=O)(=O)NCCc2cc3ccc(C)c(C)c3[nH]c2=O)cc1,inactive
9,O=C(O)CN1c2cccc3cccc(c23)S1(=O)=O,inactive
10,CCOC(=O)CCNC(=O)N1CCCC(C(=O)c2ccccc2SC)C1 (stereo not drawn),inactive
11,CCOc1ccc(-c2n[nH]c(C)c2-c2ccccn2)c(O)c1,inactive
12,Cc1ccn2c(=O)c(C(=O)NCCC3=CCCCC3)c(O)nc2c1,inactive
13,Cc1ccc(-c2nc3ccccc3[nH]c2=O)cc1,inactive
14,COc1ccc(N(CC(=O)Nc2cc(OC)ccc2OC)S(=O)(=O)c2c(C)noc2C)cc1,inactive
15,COc1ccc(C)cc1NC(=O)C(OC(=O)c1cccc(S(=O)(=O)N(C)c2ccccc2)c1)c1ccccc1 (stereo not drawn),inactive
16,COc1ccc(C(=O)NC(=S)N2CCCCC2c2cccnc2)cc1OC (stereo not drawn),17.8 µM (active)
17,COc1ccc(OC)c(Nc2nc(-c3ccc(O)c(O)c3)cs2)c1,8.91 µM (active)
18,COc1ccc(CSc2nnnn2-c2ccc(O)cc2)cc1F,inactive
19,O=C(O)c1ccc(/C=N/Nc2nc(N3CCCCC3)nc(N3CCCCC3)n2)cc1,inactive
20,Cc1cc(C)c(SCCc2ccncc2)c(C)c1,11.2 µM (active)
21,Cn1c(Cn2nnc3ccccc32)nnc1SCC(=O)c1ccccc1F,7.08 µM (active)
22,COc1ccc(C(=O)NC(=S)Nc2ccccc2N2CCN(S(C)(=O)=O)CC2)cc1OC,inactive
23,OC(COc1ccc(F)cc1Cl)CN1CCc2ccccc2C1 (stereo not drawn),inactive
24,O=C(CCN1c2ccccc2Sc2ccccc21)Nc1ccccc1,inactive
25,CCCCNC(=O)CN1C(=O)NC(Cc2ccccc2)(Cc2ccccc2)C1=O,inactive
